Over roughly 33,000 sequences, “E-score (-0.5 to 0.5)” has its median near -0.016; the highest 2% begin near 0.3. What follows is part of a selection rich in the highest values, with near analogues and random picks from the rest.
target: T1, Yer184c (UniProt P39961); assay: PBM E-score (8-mer binding enrichment) (E-score (-0.5 to 0.5)); higher = stronger / more preferred TF binding; settings: protein concentration: 100 nM; construct: GST-full length
T1 sequence: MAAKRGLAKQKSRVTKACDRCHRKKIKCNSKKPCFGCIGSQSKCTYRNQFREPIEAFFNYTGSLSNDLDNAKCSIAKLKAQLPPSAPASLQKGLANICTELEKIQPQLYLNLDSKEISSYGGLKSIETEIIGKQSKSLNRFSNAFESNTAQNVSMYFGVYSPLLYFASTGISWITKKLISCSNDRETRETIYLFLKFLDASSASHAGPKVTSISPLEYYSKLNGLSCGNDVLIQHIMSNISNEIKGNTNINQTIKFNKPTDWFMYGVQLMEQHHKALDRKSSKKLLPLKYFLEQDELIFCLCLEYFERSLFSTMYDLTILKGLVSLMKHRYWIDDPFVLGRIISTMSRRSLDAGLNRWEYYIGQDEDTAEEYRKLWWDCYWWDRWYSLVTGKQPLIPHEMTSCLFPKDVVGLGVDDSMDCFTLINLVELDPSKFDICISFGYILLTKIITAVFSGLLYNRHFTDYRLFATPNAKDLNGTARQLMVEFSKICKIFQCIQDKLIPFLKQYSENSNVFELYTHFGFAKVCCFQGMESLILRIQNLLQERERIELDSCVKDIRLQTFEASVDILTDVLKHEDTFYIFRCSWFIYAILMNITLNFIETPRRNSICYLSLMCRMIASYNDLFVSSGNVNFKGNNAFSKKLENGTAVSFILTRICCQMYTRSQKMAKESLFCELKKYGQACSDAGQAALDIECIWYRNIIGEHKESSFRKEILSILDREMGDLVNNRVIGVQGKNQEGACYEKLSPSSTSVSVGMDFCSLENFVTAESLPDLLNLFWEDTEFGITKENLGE
In short: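 Universal all-10-mer Agilent arrays, fresh or stripped once, were converted to double-stranded form by primer extension. GST-tagged yeast transcription factors from PURExpress in vitro transcription/translation, full-length or DNA-binding domain only, were applied at about 100-200 nM and detected with fluorescent anti-GST. After masliner normalisation, the Universal PBM Analysis Suite scored each ungapped eight-base word together with its reverse complement by E-score.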

| Sequence | PBM E-score |
| --- | --- |
| CAAATAGC | 0.0894 |
| AGCCGGCC | 0.333 |
| GTTAGCTA | -0.119 |
| GTTGGAGA | 0.0278 |
| TACGAAGA | 0.05 |
| CACCGCGG | 0.242 |
| ACTAGCAC | -0.174 |
| GGGCATGA | -0.275 |
| AGGAGCCG | 0.0636 |
| CCGGCCCA | 0.181 |
| CTTGACAA | 0.152 |
| ACTATATA | 0.19 |
| CGTATAAC | 0.106 |
| AATCGTAT | 0.039 |
| CCCGGATA | 0.286 |
| ACCCTAGC | -0.109 |
| AGATCATC | 0.0775 |
| CCGATTCA | 0.0391 |
| ACCTGCTA | -0.00094 |
| ATGCTCTG | -0.178 |
| CACCAGGC | -0.103 |
| CCCCAAAG | -0.253 |
| GTTCCGAA | 0.369 |
| CTAAAGGC | -0.0965 |
| ACCTTGAG | -0.0404 |

| Sequence | PBM E-score |
| --- | --- |
| CGCGGCAA | 0.274 |
| CGGCTAGC | 0.24 |
| AACGGACA | 0.202 |
| CCACGGAG | 0.0656 |
| ACCGAAAT | 0.218 |
| AACATCAA | 0.156 |
| AGTCTGAG | -0.14 |
| ATTTTAAC | 0.028 |
| AGGTCCGA | 0.197 |
| CACTGCGA | -0.0568 |
| CCGAATCA | 0.233 |
| AGCGGAAC | 0.194 |
| AACCAACG | -0.0237 |
| ATTTCCTG | 0.186 |
| ATACGGAA | 0.412 |
| CCCCAATA | -0.244 |
| AGGAATTG | -0.0124 |
| GTCAAGAA | 0.0525 |
| ATAGTCGA | 0.0238 |
| AACCAAAC | -0.103 |
| AGGCGGCA | -0.0565 |
| ATCCGATA | 0.266 |
| AAATATTA | 0.206 |
| GAGAGGGC | -0.293 |
| CACGCCGA | 0.153 |

| Sequence | PBM E-score |
| --- | --- |
| GCTCTTCC | 0.0925 |
| CGGATAGA | 0.338 |
| GCATCGGC | 0.176 |
| AAACGGTA | 0.163 |
| GGTCTATA | -0.16 |
| ACCGAAGA | 0.344 |
| CGGCCTTA | 0.291 |
| ACTTCCAG | -0.112 |
| CGGAGTAC | 0.0421 |
| CATGCGCC | -0.092 |
| TTATACAA | 0.313 |
| ACATCCGC | 0.252 |
| TACCCGGA | 0.354 |
| CCAAAGCG | -0.0768 |
| CACGGAAC | 0.349 |
| GCCTGCTA | -0.0406 |
| GTCGGAAC | 0.217 |
| TCCGTAAA | 0.303 |
| CATGGTAC | -0.223 |
| ACGCGGCA | 0.096 |
| AGTTCCGC | 0.305 |
| CTCACAAG | -0.177 |
| AGCCAAGG | -0.16 |
| CATGTGAA | -0.0476 |
| AAACGGAG | 0.152 |

| Sequence | PBM E-score |
| --- | --- |
| CCGAAGAA | 0.345 |
| CTTCCCGA | 0.148 |
| ATACTCCG | 0.321 |
| GTATACAA | 0.125 |
| AATACCCG | 0.104 |
| CACATTCG | 0.097 |
| CGATACCA | -0.0309 |
| CTTGTTTC | 0.0564 |
| CCGCGGAC | 0.295 |
| TGTTAACA | 0.111 |
| AGGACAAG | -0.102 |
| CCTATACG | -0.267 |
| GATTGGCC | -0.0975 |
| ACTAAGGC | -0.0457 |
| CCGGACCA | 0.297 |
| ATATTTCC | 0.177 |
| AAAGTTAT | 0.134 |
| GCCGATTA | 0.274 |
| AGCCCGGA | 0.314 |
| ATCAATGA | 0.2 |
| ACAATCGT | -0.28 |
| ATTTTTTA | 0.274 |
| CAGGAACA | -0.0366 |
| TACCAAAA | 0.0716 |
| TACGGGAA | 0.142 |

| Sequence | PBM E-score |
| --- | --- |
| AATGGCCC | -0.247 |
| CGCGGAAC | 0.382 |
| CCTTCGGA | 0.327 |
| TGACCGAA | 0.228 |
| CCAGCCGA | 0.205 |
| TCGGCTCA | 0.2 |
| ATGGCCCG | -0.0155 |
| TTGGAAAA | 0.134 |
| GAACCTCC | -0.0558 |
| GCTTTTCC | 0.109 |
| CTTCGGGA | 0.171 |
| AACATGGC | -0.317 |
| TCCTTACA | -0.0191 |
| CGAGCTCC | 0.0493 |
| CGGCGCCA | 0.162 |
| ACCCCACC | 0.0874 |
| CCTCGGAC | 0.17 |
| TACTCCGA | 0.262 |
| GATTCGCA | 0.131 |
| ACGGAAAT | 0.39 |
| GATCTCGA | 0.115 |
| AGGCCGGC | 0.265 |
| AAAGCCGC | 0.188 |
| GCGAAATA | 0.206 |
| ACACTGGA | 0.0234 |

| Sequence | PBM E-score |
| --- | --- |
| ACGTTCCG | 0.0307 |
| ACATTAAA | 0.0822 |
| ACCGAGAA | 0.282 |
| TGCCGGAA | 0.421 |
| AACCGAGC | 0.323 |
| TAGTATGA | 0.129 |
| CCGCGCGA | 0.183 |
| CCCCAGGA | -0.372 |
| AGGAGCGA | -0.0501 |
| GATAAAAA | 0.29 |
| ATTTATCG | 0.103 |
| AGCGGAGA | -0.0382 |
| AGAGCCGA | 0.26 |
| CTACCGGC | 0.0792 |
| GATTGCCA | -0.0755 |
| CAAGAATG | 0.103 |
| ACCGTTGG | -0.244 |
| GTCCGGTA | 0.206 |
| TAAATTTA | 0.311 |
| GCCGGGGA | 0.0977 |
| ATCCGCAG | 0.123 |
| TCCGAGCA | 0.329 |
| AAAACTTA | 0.245 |
| AACCGGAC | 0.212 |
| AAACGAGG | -0.124 |

| Sequence | PBM E-score |
| --- | --- |
| ATTCCCGG | 0.384 |
| CTGCCGTC | -0.066 |
| GCCCGAGA | 0.24 |
| CCAGATCA | 0.135 |
| CGAGAGAG | 0.166 |
| AGCCATCG | -0.189 |
| AGCCGAGC | 0.318 |
| GCGGCGTA | -0.0609 |
| TCATCGCA | -0.0385 |
| CATGGTGC | -0.169 |
| AAGATAGT | 0.108 |
| AGTTTCCG | 0.392 |
| TCCGGCGA | 0.38 |
| CGTCGGAA | 0.24 |
| GGGCGACC | -0.167 |
| AGTCCGGA | 0.429 |
| AGTTTCCA | 0.111 |
| ATCAGCCC | -0.386 |
| AACGGAAT | 0.365 |
| CTGAATAA | 0.134 |
| AGAACAAA | 0.349 |
| CATCTCGG | 0.272 |
| GCGGCACA | 0.129 |
| ATGGTTTC | 0.0728 |
| GGACGGAA | 0.0833 |

| Sequence | PBM E-score |
| --- | --- |
| CCGGCCGA | 0.431 |
| CAAGGGTA | -0.254 |
| CTCGGACA | 0.306 |
| ATAGAACA | -0.0179 |
| AGAGTTTC | -0.0656 |
| AAATAAAA | 0.0817 |
| TATATATA | 0.424 |
| ACCCGGGT | 0.299 |
| ACCACACG | -0.164 |
| CGAGGATC | 0.0927 |
| AGAGATCT | -0.168 |
| TCGGTTAA | 0.333 |
| GTATCCCA | -0.0951 |
| CCGAGAAA | 0.351 |
| AAAAGCCG | 0.244 |
| CCAAAGCC | -0.0564 |
| AATATCCG | 0.352 |
| CAGAAGGA | -0.224 |
| TCGCGTCA | -0.0846 |
| ACCTAGTC | -0.244 |
| CCGTGCGA | 0.166 |
| CGTAAGTC | -0.00193 |
| ATATATAA | 0.339 |
| AATTTTCG | 0.092 |
| ACAATCGG | 0.307 |

| Sequence | PBM E-score |
| --- | --- |
| CCGAATAA | 0.346 |
| CGGCCGAC | 0.381 |
| TCAAGCCA | -0.0394 |
| CCGAAAAC | 0.243 |
| CGCCCAAA | 0.0692 |
| CCCCGCGA | -0.0621 |
| AGTTCCAG | -0.101 |
| ACGGAACT | 0.197 |
| CATCAGAG | -0.0413 |
| CGGACGAA | 0.353 |
| ACTGGGCA | -0.199 |
| ACTCGGCT | 0.209 |
| AAACCCCG | 0.0829 |
| GACCTAAA | 0.0912 |
| CGGTTGAA | 0.304 |
| GCGGCAAA | 0.107 |
| AAAGGAAA | 0.203 |
| GGCCGGCC | 0.384 |
| ATCCGAAG | 0.302 |

From the supplement of paper PMC3334620
